# High-throughput results as filed in PubChem BioAssay.
# The full list was thinned out, with hits kept by preference.
# STK33 inh = STK33 kinase inhibitors, primary screen, biochemical, luminescence, ADP-Glo, MBP substrate; hit rate 0.44% among 27,000; inhibition, % at 12.5 µM; AID 2322, 2010; in the data active means inhibition above about 20%
# Target sequence (Q9BYT3 whole entry, looked up): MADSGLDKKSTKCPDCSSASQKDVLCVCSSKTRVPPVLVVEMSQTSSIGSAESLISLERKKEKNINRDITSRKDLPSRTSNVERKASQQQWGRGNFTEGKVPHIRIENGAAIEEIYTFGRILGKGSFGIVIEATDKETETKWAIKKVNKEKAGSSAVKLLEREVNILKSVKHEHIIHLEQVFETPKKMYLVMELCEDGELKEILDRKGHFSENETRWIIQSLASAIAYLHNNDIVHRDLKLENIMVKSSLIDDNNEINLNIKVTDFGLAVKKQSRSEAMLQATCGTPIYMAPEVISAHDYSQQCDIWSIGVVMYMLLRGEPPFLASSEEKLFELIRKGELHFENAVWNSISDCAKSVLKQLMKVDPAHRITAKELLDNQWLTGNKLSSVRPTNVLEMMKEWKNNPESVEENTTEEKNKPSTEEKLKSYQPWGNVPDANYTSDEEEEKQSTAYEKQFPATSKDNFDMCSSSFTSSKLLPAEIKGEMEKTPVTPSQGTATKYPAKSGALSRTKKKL
# PD-1 reverse act = activators reversing PD-1 mediated T-cell inhibition, primary screen, luminescence, primary human CD4 T cells, PD-L1 beads; CellTiter-Glo 96 h; activation, % (no concentration beside the values); 29,000 tested, under 10 active; call rule not given here;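 further: 0% = median vehicle wells and 100% = positive control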
# NOMO-1 viab = NOMO-1 AML cell viability reduction, primary screen, STK33 inhibitor project, CellTiter-Glo luminescence | NOMO-1 AML viability, 72 h | hit rate 7.5% among 37,000 | inhibition, % (test concentration not listed); in the data active means inhibition above about 80%
# The depositor's hits bear a star; u = inconclusive; x = no result shown.
SMILES,STK33 inh,PD-1 reverse act,NOMO-1 viab
C[C@@H]1CN([C@H](C)CO)C(=O)c2cccc(NC(=O)c3ccncc3)c2O[C@@H]1CN(C)Cc1ccc(C(=O)Nc2ccccc2N)cc1,x,-1,128*
COc1cccc(CNc2nc3ccccc3n2C)c1OC,-4,0,6
C[C@@H]1CCCCO[C@H](CN(C)C(=O)Nc2ccc(C(F)(F)F)cc2)[C@@H](C)CN([C@H](C)CO)C(=O)c2cc(NS(=O)(=O)c3ccc(Cl)cc3)ccc2O1,-4,-4,120*
COc1ccc(CCC(=O)CCc2ccc(OC)cc2)cc1,x,-1,16
C[C@H](CO)N1C[C@H](C)[C@@H](CN(C)CC2CC2)Oc2c(NC(=O)Nc3ccc(C(F)(F)F)cc3)cccc2C1=O,x,-2,99*
COc1ccc(Cl)cc1NC(=O)CSc1nnc(N)s1,-6,-1,4
OC(c1ccccc1)c1oc2ccccc2c1-c1cnn(-c2ccccc2)c1 (stereo unspecified),8,-13,112*
COc1cc(-c2oc3cc(O)c(OC)c(O)c3c(=O)c2OC)ccc1O,16,-1,120*
CSc1ccccc1NC(=O)Cn1c(-c2nonc2N)nc2ccccc21,5,x,x
N#CCC(c1ccccc1)c1ccccc1,x,-1,-5
COCCCN1C(=O)[C@@]2(Cc3ccccc31)c1ccccc1C(=O)N(Cc1ccccc1C(F)(F)F)[C@H]2c1ccc(CO)cc1,3,x,x
COC(=O)c1cccc(C(=O)Nc2cnc3ccccc3c2)n1,x,-1,123*
COC(=O)c1ccc(Cl)c(NC(=O)CSc2nc(-c3ccccc3)cc(C(F)(F)F)n2)c1,4,-2,113*
CC(C)NC(=O)Nc1ccc2c(c1)C(=O)N([C@@H](C)CO)C[C@@H](C)[C@H](CN(C)Cc1ccc(C(=O)Nc3ccccc3N)cc1)O2,x,0,47
C[C@H](CO)N1C[C@H](C)[C@H](CN(C)C(=O)Nc2ccc(F)cc2)Oc2c(NC(=O)Nc3ccc(C(F)(F)F)cc3)cccc2C1=O,x,1,103*
C[C@@H]1CN([C@@H](C)CO)C(=O)c2cccc(NC(=O)C3CCCCC3)c2O[C@@H]1CN(C)CC1CC1,x,2,31
N#CC1=C(N)S[C@H](C(=O)c2ccccc2)[C@H]1c1ccc(Br)c(F)c1,x,0,u
CC(=O)NC1=NN(C(C)=O)C(C)(CS(=O)(=O)c2ccc(C)cc2)S1 (stereo unspecified),x,1,-12
C=C(C(=O)O)C(O)CCC1(C)C2CC3C(C2)C31C (stereo unspecified),-3,0,9
CS(=O)(=O)N(CC(=O)Nc1cc(Cl)ccc1Cl)c1ccc2c(c1)OCCO2,4,x,14
C[C@@H]1CN([C@H](C)CO)C(=O)Cc2cc(NC(=O)CCCCCC(=O)Nc3ccccc3N)ccc2O[C@@H]1CN(C)Cc1ccncc1,x,0,24
C[C@@H]1CN([C@@H](C)CO)C(=O)c2cc(NC(=O)Cc3ccccc3)ccc2O[C@@H]1CN(C)Cc1ccc(-c2ccccc2)cc1,1,-4,35
C=C1CC/C=C(/C(=O)O)C[C@H](O)C2C1CC2(C)C (stereo partly specified),-5,1,6
CCOC(=O)c1ccc(-n2c(C)cc(C=C3C(=O)NC(=S)NC3=O)c2C)cc1,3,-2,121*
CCOc1ccccc1CNc1nc2nc3c(c(=O)n2[nH]1)CCC3,-3,x,27
SMILES,STK33 inh,PD-1 reverse act,NOMO-1 viab
COc1cccc2c1C(=O)c1ccc3c(c1C2=O)C(=O)CC(C)(O)C3 (stereo unspecified),-2,0,93*
COC(=O)CN(c1ccc2c(c1)OCCO2)S(C)(=O)=O,-4,-2,46
C[C@H](CO)N1C[C@H](C)[C@@H](CN(C)Cc2ccc(C(F)(F)F)cc2)Oc2c(NC(=O)Nc3ccc(C(F)(F)F)cc3)cccc2C1=O,x,-4,105*
Cc1ccc(S(=O)(=O)NCC(=O)Nc2ccc(F)cc2F)cc1,-6,2,13
C[C@H]1CN([C@@H](C)CO)C(=O)c2cccc(NC(=O)Nc3ccc(F)cc3)c2O[C@H]1CN(C)S(=O)(=O)c1ccc(Cl)cc1,x,-6,100*
C[C@H](CO)N1C[C@H](C)[C@@H](CN(C)C(=O)Nc2ccccc2)Oc2c(NC(=O)c3nc4ccccc4s3)cccc2C1=O,x,-2,14
